According to PubChem BioAssay (NCI):
About 79,000 compounds went through this panel and 15% of them were active in at least one assay; those are over-represented in the sample as a whole. A number with no mark means an inactive call. Calls of active or inactive are those of the source. No stated cut-off is given here; in the data, active means growth inhibition above about 70%; inactive means the rest.

Columns and labels:
[1] = NCI Yeast Anticancer Drug Screen. Data for the rad50 strain (AID 155);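 further: 0% = growth of vehicle-only cultures of the same strain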; settings: S. cerevisiae rad50 strain growth inhibition, stronger effect = higher value
Method in brief: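 Yeast carrying a defined DNA repair defect were exposed to test compounds, and growth was compared with vehicle-treated controls to give percent inhibition.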

[2] = NCI Yeast Anticancer Drug Screen. Data for the mec2-1 strain (AID 157); settings: S. cerevisiae mec2-1 strain, stronger effect = higher value
Method in brief: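 Readout is yeast growth inhibition, normalised to vehicle-treated controls, in the mec2-1 strain exposed to compound.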

[3] = NCI Yeast Anticancer Drug Screen. Data for the sgs1 mgt1 strain (AID 161);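 further: 0% = growth of cultures given vehicle only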; settings: S. cerevisiae sgs1 mgt1 strain, stronger effect = higher value
Method in brief: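 Growth of a repair-deficient yeast mutant was monitored after compound treatment and expressed as inhibition relative to vehicle-treated cultures.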

[4] = NCI Yeast Anticancer Drug Screen. Data for the cln2 rad14 strain (AID 165);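 further: 0% = growth equal to vehicle treated cultures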; settings: S. cerevisiae cln2 rad14 strain, stronger effect = higher value
Method in brief: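 Relative to vehicle controls, growth inhibition of compound-treated cln2 rad14 yeast was recorded.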

[5] = NCI Yeast Anticancer Drug Screen. Data for the bub3 strain (AID 167); settings: S. cerevisiae bub3 mutant strain, stronger effect = higher value
Method in brief: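 Compounds were applied to a genetically altered yeast strain carrying a cell-cycle control defect. Growth inhibition was scored against vehicle-treated controls.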

[6] = NCI Yeast Anticancer Drug Screen. Data for the mlh1 rad18 strain (AID 175); settings: S. cerevisiae mlh1 rad18 strain growth inhibition, stronger effect = higher value
Method in brief: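 Test agents were incubated with a yeast strain of defined genotype (DNA damage repair defect). Inhibition of growth was derived by comparison with vehicle-exposed cultures.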

[7] = at 5.0 µM (retest, dose inferred, filed as 0.5)
[8] = at 50.0 µM (retest, dose inferred, filed as 5.0)

Compound	growth inhibition [1, 7] [%]	growth inhibition [1, 8]	growth inhibition ([1]; at 50.0 µM)	growth inhibition [2, 7] [%]	growth inhibition [2, 8]	growth inhibition ([2]; at 50.0 µM)	growth inhibition [3, 7] [%]	growth inhibition [3, 8]	growth inhibition ([3]; at 50.0 µM)	growth inhibition [4, 7] [%]	growth inhibition [4, 8]	growth inhibition ([4]; at 50.0 µM)	growth inhibition [5, 7] [%]	growth inhibition [5, 8]	growth inhibition ([5]; at 50.0 µM)	growth inhibition [6, 7] [%]	growth inhibition [6, 8]	growth inhibition ([6]; at 50.0 µM)
c1ccc(SSc2ccccn2)nc1	17	99% (active)	96.5% (active)	69	99% (active)	99.7% (active)	49	99% (active)	53.1%	0	99% (active)	99.5% (active)	50	99% (active)	99.5% (active)	62	99% (active)	99.5% (active)
CC(=O)Oc1ccc2cc(-c3ccccc3OC(C)=O)c(=O)oc2c1	12	23%	48.1%	-11	-15%	43.7%	3	30%	77.2% (active)	-6	31%	30.2%	-15	8%	57.8%	12	0%	74.5% (active)
O=CC(=O)CC(O)CO (configuration not stated)	0	74% (active)	78.4% (active)	5	69%	72.9% (active)	4	81% (active)	67.6%	1	94% (active)	89.3% (active)	0	87% (active)	98.7% (active)	-14	67%	76.3% (active)
CCCCCCCCCc1ccc(OCC(O)CO)cc1 (configuration not stated)	-3	98% (active)	99.6% (active)	-1	99% (active)	99.7% (active)	2	99% (active)	99.8% (active)	-11	98% (active)	99.5% (active)	-9	98% (active)	99.8% (active)	-4	98% (active)	99.5% (active)
N#CC(C#N)=C(C1CC1)C1CC1	-76	96% (active)	0.4%	-42	94% (active)	-2.5%	-47	96% (active)	-1.9%	-56	92% (active)	41.4%	-59	93% (active)	11.8%	-95	94% (active)	-21.9%
CC12CCC3C(CCC4CC(O)CCC43C)C1CC=CO2 (configuration not stated)	1	98% (active)	23.4%	32	99% (active)	50.6%	17	99% (active)	11.3%	0	99% (active)	-1.5%	45	98% (active)	59.4%	24	99% (active)	68.9%
CN(C)C(=S)/N=c1\ssc(=S)n1-c1ccccc1	17	100% (active)	-13.9%	39	99% (active)	-8.8%	50	100% (active)	-13.1%	38	99% (active)	-17.1%	46	100% (active)	-2.45%	23	99% (active)	20.7%
Cc1[nH]c2ccccc2c1C(C)CC(O)c1ccccc1 (configuration not stated)	5	68%	95% (active)	-4	73% (active)	85.5% (active)	2	62%	90.2% (active)	11	29%	95.8% (active)	3	67%	88.7% (active)	8	88% (active)	95.2% (active)
COc1ccc(OC)c2c1C=CC(Br)=CC2	33	33%	55.1%	24	24%	27%	26	26%	45.5%	6	6%	15.4%	19	19%	40.8%	30	30%	39.5%
